# Cruzain Triton: qHTS Assay for Promiscuous and Specific Inhibitors of Cruzain (with detergent) | Potency, µM, for the others: max response, negative = inhibition, hits mostly inhibitors | 200,000 tested, 0.43% active | purified cruzain, Z-FR-AMC fluorescence, 0.01% Triton;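 further: plate controls were neutral wells for no effect and buffer without enzyme for full effect; nearly all actives have a fitted effect of over 40% in size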
# Target sequence (P25779 123-467 limits assumed): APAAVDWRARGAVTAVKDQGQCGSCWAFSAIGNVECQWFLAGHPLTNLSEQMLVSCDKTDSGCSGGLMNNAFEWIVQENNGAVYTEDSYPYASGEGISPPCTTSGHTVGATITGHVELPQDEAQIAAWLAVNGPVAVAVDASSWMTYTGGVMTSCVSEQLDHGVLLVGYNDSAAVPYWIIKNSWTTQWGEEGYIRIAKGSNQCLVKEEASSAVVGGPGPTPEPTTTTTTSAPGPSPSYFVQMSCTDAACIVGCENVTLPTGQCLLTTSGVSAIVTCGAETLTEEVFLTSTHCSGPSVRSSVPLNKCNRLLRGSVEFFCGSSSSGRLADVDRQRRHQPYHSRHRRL
#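 Sodium acetate buffer (100 mM, pH 5.5) containing 5 mM DTT and 0.01% Triton X-100 hosted 1.5 nM cruzain and test compound for 15 min at room temperature. Cleavage of 2 uM Z-FR-AMC was then tracked by fluorescence.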
# Cruzain noTriton: qHTS Assay for Promiscuous and Specific Inhibitors of Cruzain (without detergent); Cruzipain (Trypanosoma cruzi), P25779; purified cruzain, Z-FR-AMC fluorescence, no detergent; Potency, µM, without a hit: max response, negative = inhibition, actives largely listed as inhibitors; 200,000 tested, 2.3% active;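 further: plate controls were enzyme without inhibitor for no effect and buffer without enzyme for full effect; nearly all actives have a fitted effect of over 40% in size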
#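 Detergent-free condition (0.00005% Triton X-100) in acetate buffer pH 5.5 with DTT. 1.5 nM enzyme and compound were pre-mixed 15 min, then 2 uM Z-FR-AMC substrate added; reaction progress from fluorescence change between first and third reads (60 s).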
# Active calls of the source: *; ? = inconclusive. Compounds with a hit are over-represented: about 2.4% of the library has one in this group of screens. The call rests on the fitted dose curve; in most records, active means well fitted curve in the direction sought with a large enough effect; inconclusive means small, poorly fitted or top-dose-only effect, or another doubt; inactive means no such curve, though single readings can be large; an effect the other way counts as inactive or inconclusive. Potency means the concentration at half of the fitted maximal effect.
SMILES,Cruzain Triton,Cruzain noTriton
COC(=O)C(CCSC)NC(=O)c1cc2c(n(-c3ccc(Cl)cc3)c1=O)CCCC2=O (configuration not stated),-1.8%,9.1%
Cc1sc2nc(CN3CCCC3)nc(N3CCN(S(=O)(=O)c4cccs4)CC3)c2c1C,0.0%,15.8µM*
O=C(N/N=C/c1ccccc1)c1ccc(CN2C(=O)c3cccc4cccc2c34)cc1,-1.7%,-68.1%
COc1ccc(-c2ccc(C#N)c(SCC(=O)NCCc3ccccc3)n2)cc1OC,3.4%,0.5%
COc1ccc(NC(=O)C(NC(=O)/C=C\c2ccc3c(c2)OCO3)c2ccc(OC)cc2)cc1 (configuration not stated),-4.1%,?
CN1C(=O)C(/C(N)=N/NC(=O)c2ccccc2)C2CC1(C)Oc1ccccc12 (configuration not stated),-2.3%,-1.7%
CC(C)c1ccc(/C=C(/C#N)c2nnc(NC(=O)c3ccccc3)s2)cc1,-6.2%,12.6µM*
Cc1oc2c(cc(NS(=O)(=O)c3ccc(Br)cc3)c3ccccc32)c1C(=O)OCc1ccccc1,-2.0%,-27.4%
O=C(CSc1oc(-c2ccccc2)nc1S(=O)(=O)c1ccc(Br)cc1)c1ccccc1,-4.0%,12.6µM*
O=C(c1cnccn1)N1CCC2(CC1)CCN(c1ccccc1)CC2,-0.6%,-3.6%
CC(C)CN(CCCNC(=O)c1cc(-c2ccc(Br)s2)nc2ccccc12)CC(C)C,-2.9%,-3.3%
O=C(/C=C/c1cccs1)Nc1ccc(N2CCOCC2)c(S(=O)(=O)Nc2ccccc2Cl)c1,-2.7%,25.1µM*
Cc1ccc(S(=O)(=O)c2c(N)n(/N=C/c3ccco3)c3nc4ccccc4nc23)cc1C,-21.6%,15.8µM*
O=C(/C=C/c1ccccc1)NC(=S)NNC(=O)Cc1cccs1,6.2%,?
Cc1c(C(=O)Nc2ccc(F)cc2F)sc2nc3n(c(=O)c12)N=C(c1ccccc1)CS3,3.4%,-9.7%
COc1cccc(-n2c(=O)c3c4c(sc3n(Cc3ccc(C)cc3)c2=O)CCCC4)c1,-0.6%,-3.4%
Oc1[nH]c(=S)sc1/C=C1\C(c2ccccc2)=Nc2ccccc21,-9.1%,25.1µM*
CCCN1C(=O)C(Cc2nc3ccccc3c(=O)n2-c2cccc(C)c2)c2ccccc21 (configuration not stated),-6.9%,-0.7%
Nc1ccc(Sc2cc(Cl)nc(N)n2)cc1,6.2%,12.6µM*
O=C(Nc1nc(-c2ccccc2)cs1)c1cccs1,-7.7%,1.8%
COc1ccc(S(=O)(=O)N(CC(=O)NC(C)c2ccccc2)c2ccc(C)cc2)cc1OC (configuration not stated),-4.0%,?
CCCCCCN(C(=O)CCCCCN1C(=O)NC(c2ccc(-c3ccccc3)cc2)C(C(=O)OCc2ccccc2)=C1C)C(C(=O)NCCCC)c1ccc(O)cc1 (configuration not stated),-1.0%,6.31µM*
COc1ccc(N2CCN(S(=O)(=O)c3cccc(C(F)(F)F)c3)CC2)cc1,2.3%,-1.7%
Cc1ccc(NC(=S)N(Cc2cccs2)Cc2cc3cccc(C)c3[nH]c2=O)cc1,-3.3%,15.8µM*
CCCC(=O)c1ccc(OC(=O)c2c(-c3ccccc3Cl)noc2C)cc1,-0.4%,-1.7%
SMILES,Cruzain Triton,Cruzain noTriton
CCOC(=O)c1sc(NC(=O)c2cc(-c3ccccc3C)nc3ccccc23)c(C#N)c1C,-0.9%,10µM*
Cc1ccc(S(=O)(=O)C(CNS(=O)(=O)c2ccc(F)c(C(F)(F)F)c2)c2ccco2)cc1 (configuration not stated),-11.4%,17.4%
COc1cccc(C(=O)N2CCCCC2CCN2CCCCC2)c1 (configuration not stated),0.6%,-0.9%
CCOC(=O)/C(=C\Nc1ccccc1C(F)(F)F)Sc1ncc(C(F)(F)F)cc1Cl,-3.3%,?
Cc1ccc(-c2cn3cccnc3n2)cc1NC(=O)C(C)(C)Oc1ccc(Cl)cc1,-1.0%,7.2%
c1ccc(Nc2nc(N3CCCC3)nc(N3CCCC3)n2)cc1,-11.4%,-14.9%
CCCCc1ccc(Nc2ncnc3c2cnn3-c2ccc(C)cc2)cc1,0.7%,-0.6%
COc1ccc(C(=O)COC(=O)c2cccc(NC(=O)c3ccc(OC)c(OC)c3)c2)cc1,-2.7%,?
Nc1nc(SCC(=O)NCc2ccccc2Cl)[nH]c(=O)c1NC(=O)c1ccccc1F,3.3%,?
Nc1ncnc2c1ncn2[C@H]1O[C@@H](C(=O)OCCO)[C@@H](O)[C@H]1O,-1.6%,8.7%
CCOc1cc2c(cc1OCC)C(CC(=O)OC)N(C(=O)Nc1cc(OC)ccc1OC)CC2 (configuration not stated),-5.6%,?
CCOc1ccc(-c2cn(-c3ccc(C)cc3)c(SCC(=O)Nc3ccc(C)cc3)n2)cc1,1.9%,25.1µM*
COc1cc2c(cc1NC(=O)C(C)N1CCN(S(=O)(=O)c3ccccc3[N+](=O)[O-])CC1)oc1ccccc12 (configuration not stated),2.6%,0.794µM*
C[C@H](C(=O)c1ccccc1)C(c1ccccc1)N1CCOCC1 (some centres not stated),4.6%,9.8%
CC1CN(C(=O)c2ccccc2)C(=Nc2cccc(S(=O)(=O)N(C)C)c2)S1 (configuration not stated),-0.5%,2.7%
COc1cc(NC(=O)C2CCN(S(=O)(=O)c3c(C)noc3/C=C/c3cccs3)CC2)cc(OC)c1,-2.5%,15.8µM*
Nc1ccc(C(=O)N2CCCC2)cc1,-1.4%,3.8%
